# According to the supplement of paper PMC6555819:
# System: VDR:RXRa (NR concentration 270 nM, RXRa partner concentration 90 nM)
# Test: PBM binding z-score (relative to random genomic background probes); higher = stronger binding; sequences stand for … in GC…GCGATTGACAGCGTAGAATGAAGG
# Protocol: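 Protein-binding microarray (Agilent 4x180K custom design, double-stranded 60-nt probes: 5' GC cap, 34-nt variable region, 24-nt constant primer region; full probe sequence given). Purified or IVT nuclear receptor:RXRα heterodimers (3:1 NR:RXRα, mostly 270:90 nM) or homodimers were incubated for 1 h in PBS with 2% milk and no ligand, then detected with Alexa488 antibodies. Fluorescence from o1-orientation probes (~5 replicates averaged) was converted to z-scores against 500 random hg19 background probes. Variable regions are seed direct-repeat (DR0–DR5) sites, all their single-nucleotide variants and half-site ablations.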
row,Sequence,PBM binding z-score
1,ATCGAAAGGTCGAGATGAGTATAGAGAAAGGGAA,2.4
2,CGAACTAGGTCATTGACAGGTCAGTGAATAGTAA,3.9
3,GCAGACAGCTGAAACGCAGGTAACTCAGGGTGGC,-0.826
4,GGAACGACGGCAAAGTTGATAGCATCTGTCGACG,-0.538
5,ACAGACAGGTGATGAAGGTAACACAGGCTATCAT,0.561
6,ACTAGCAGGCCAGGGGTCACTCAAGATTAGTCCG,4.42
7,ACTATTAGTTGTCTTAGGGCAACCGATACGACGC,-0.0128
8,CCGACTGGGTCAAGGTTACCATAACGCACAGCCA,2.05
9,CGTCCAAGGTCGAGGTCAGTGAAAGAGACTCGAA,3.73
10,AGAACGAGGGCACGCTGAGTTGATCGCAGAGTAG,2.12
11,TCATATAGGTATAAGGTGAAAGTCGGTGTGGTAA,1.06
12,AATACAGCGTCACTAGGCCAGAGTAGGTACGAAT,-0.29
13,TCTTGTAGATCAATCAGGTTAAGAAAGCCTGAGT,1
14,GCTGCTAGGTCAAGTTGGTCAGCTAACGGGTACG,2.17
15,CGTCCAAAGTCATAGGAGGTCAGTGAAGACAGAT,3.12
16,GCTTACGGGTCAAAGGTTTTAGCATGAATAGAAT,4.08
17,TCTAGTTGGTCAAAGGTCACACAATCGAAATGCG,5.52
18,CCTTACGGGTCACTCCTGGTTATAGCATCGGAGT,2.79
19,TGAATGAGGTTACAAGATCAGGGAACGTTGCAAA,0.984
20,TAGCCTAGGTCATGTGGGCCAGTATAGTGTCGGC,2.62

row,Sequence,PBM binding z-score
1,CCAGACAGGTGATAAGGTAACTCAGCCTCGATTA,-0.000379
2,TATACAGGGTAAAAGGCCAGAGTACGAATGTCGA,0.433
3,ATATGTAGGCTAAGGGTCATTCAGGTTGGTTCGC,5.13
4,GGAACGAGGGCAAGTTGATAACAGAGTTTGATGG,0.906
5,CCAGACAGGTGAGAAGGTAACTCATCCTCGATTA,0.198
6,ACTATTACTTGACTTAGGGCAACCGATACGACGC,0.428
7,AGTCAAAGTTCAGGATGAGGTAACGTAAAGCACG,2.88
8,AGAATGAGCTTAAGATCAGGGAAACAGAATACAT,-0.396
9,CGTCCAAGGTCATAGGAGGTCTGTGAAGACAGAT,4.72
10,TCTCGGAGGACGCGAAAGGTCAGAGCTCGACATC,2.8
11,CAAACTCGGTCACCGGAAGGTCAAAGTCCGCATG,4.77
12,AGAACGAGGGCACGCTGAATTGATAGCAGAGTAG,0.557
13,TCTTGTAGATCAACACGAGGTTAAGAAAGATCGA,0.895
14,TCTCGGAGGACACGATAGGTCAGAGCTCGACATC,0.769
15,TCTGGTAGATCAATAGAGGTTAAGAAAGTGCGCT,1.87
16,CCTATTGGGCCAAGGTCATTGATCAGTCAAAGCA,3.29
17,TGAATGAGGTTAAAGATCAGGGTACGTGGCGTCG,2.38
18,CAAACTAGGTCAAAGGTAAAAGTCGAGCCAACCA,2.98
19,ACTCAGAGGACAAAGGTCAGAGCTACGCCAGTGA,3.62
20,ATACCAAGGTGATAGTGAGGTCGTTGATACTAAC,3.69
